One test concerns Staphylococcus aureus. The settings on record: Concentration 20 uM; ASSAY_TEST Inhibition of Bacterial Growth; detection method Absorption (OD600); MEDIA CAMHB; plate type 384well; NBS; CORNING #3640; time 18 hr.
A further test concerns Escherichia coli. The following applies: Concentration 20 uM; ASSAY_TEST Inhibition of Bacterial Growth; detection method Absorption (OD600); MEDIA CAMHB; plate type 384well; NBS; CORNING #3640; time 18 hr.

Entries with a potency or affinity are not part of this list.

As for `CC(=O)OCC(=O)[C@@]12OC(C)(C)O[C@@H]1C[C@H]1[C@@H]3C[C@H](F)C4=CC(=O)C=C[C@]4(C)[C@@]3(F)[C@@H](O)C[C@@]12C` [FLUOCINONIDE], the Inhibition in the test with Staphylococcus aureus was 10.01%; in the test with Escherichia coli, -2.15%.

For the molecule `CCOC(=O)[C@@H](CCc1ccccc1)N[C@@H](C)C(=O)N1CCC[C@H]1C(=O)O.O=C(O)/C=C\C(=O)O`, the figures for the Inhibition in the test on Staphylococcus aureus and in the test with Escherichia coli were 8.37% and -3.24%, respectively.

In the case of `O=C1CN(/N=C/c2ccc(-c3ccc([N+](=O)[O-])cc3)o2)C(=O)[N-]1.[Na+]` [DANTROLENE SODIUM], the Inhibition in the test on Staphylococcus aureus is 4.1%; in the test with Escherichia coli, -9.64%.

Take `C[C@]12C=CC(=O)C=C1CC[C@@H]1[C@@H]2C(=O)C[C@@]2(C)[C@H]1CC[C@]2(O)C(=O)CO` [PREDNISONE]: the Inhibition with Staphylococcus aureus was 12.15%; in the test with Escherichia coli, 4.61%.

As to `CS(=O)(=O)c1ccc(-c2cc(Br)sc2-c2ccc(F)cc2)cc1` [DUP-697], the Inhibition in the test on Staphylococcus aureus is 14.13%; in the test on Escherichia coli, -0.37%.

For the molecule `CC=CC(=O)N(CC)c1ccccc1C`, the Inhibition in the test with Staphylococcus aureus turned out to be 8.78%; in the test with Escherichia coli, 0.72%.

These data come from ChEMBL document CHEMBL4513141, “CO-ADD screening of NIH (USA) - Clinical Collection” (2021).
